Data from the supplement of paper PMC10849652.
About 7,900 targets were measured; listed, in parts, are those with a hit and a random draw of the rest. About 0.6% of all pairs of compound and target were hits.

The targets below were run with CN1CC[C@H](c2c(O)cc(O)c3c(=O)cc(-c4ccccc4Cl)oc23)[C@H](O)C1 [alvocidib] (assay: log2 fold change, soluble protein after heating vs DMSO (PISA); higher = thermal stabilisation; K562 cells, 10 uM, 30 min; active = over 0.2 and 3.5 SD of the protein, either way, in both replicates (recomputed)).
How it was run: (§1)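 K562 cells at 2×10^6 cells/mL were exposed to 10 μM compound for 30 min, then aliquots were heated for 3 min across 48°C-58°C, pooled, and extracted in PBS containing 0.5% NP-40 at 4°C. The supernatant after 21,000xg for 90 min was taken as soluble protein and measured by TMTpro 16plex LC-MS/MS with channel sums equalised. Thermal stability is reported relative to control samples, with values from duplicates. Fold changes are given on a log2 scale.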

Chain of UniProt Q9Y287 (Q9Y287 whole entry, looked up): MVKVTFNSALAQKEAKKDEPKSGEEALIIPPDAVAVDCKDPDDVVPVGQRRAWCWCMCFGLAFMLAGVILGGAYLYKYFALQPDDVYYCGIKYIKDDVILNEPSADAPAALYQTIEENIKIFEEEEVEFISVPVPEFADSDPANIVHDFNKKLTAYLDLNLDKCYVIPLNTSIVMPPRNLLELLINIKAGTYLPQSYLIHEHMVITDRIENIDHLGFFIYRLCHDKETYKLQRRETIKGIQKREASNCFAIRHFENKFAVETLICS
Chain of UniProt Q99661 (Q99661 whole entry, looked up): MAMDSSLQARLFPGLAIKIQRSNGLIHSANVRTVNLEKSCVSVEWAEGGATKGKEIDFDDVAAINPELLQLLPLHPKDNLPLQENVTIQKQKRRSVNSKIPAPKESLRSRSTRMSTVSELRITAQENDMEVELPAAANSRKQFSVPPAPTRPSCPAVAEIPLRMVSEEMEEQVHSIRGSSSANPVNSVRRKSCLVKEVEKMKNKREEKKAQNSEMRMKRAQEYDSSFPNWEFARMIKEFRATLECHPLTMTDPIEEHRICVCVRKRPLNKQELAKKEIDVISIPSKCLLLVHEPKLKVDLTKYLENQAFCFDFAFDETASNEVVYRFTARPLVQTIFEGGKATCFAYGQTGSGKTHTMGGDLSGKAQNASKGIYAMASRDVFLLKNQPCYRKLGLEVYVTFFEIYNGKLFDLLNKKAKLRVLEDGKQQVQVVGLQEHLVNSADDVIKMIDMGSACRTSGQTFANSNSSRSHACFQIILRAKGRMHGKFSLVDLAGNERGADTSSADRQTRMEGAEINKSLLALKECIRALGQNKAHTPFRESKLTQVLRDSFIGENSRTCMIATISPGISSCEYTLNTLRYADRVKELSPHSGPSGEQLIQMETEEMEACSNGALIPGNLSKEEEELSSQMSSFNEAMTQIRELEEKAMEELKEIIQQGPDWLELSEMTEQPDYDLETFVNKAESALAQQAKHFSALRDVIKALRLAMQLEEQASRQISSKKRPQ
Chain of UniProt Q02750 (Q02750 whole entry, looked up): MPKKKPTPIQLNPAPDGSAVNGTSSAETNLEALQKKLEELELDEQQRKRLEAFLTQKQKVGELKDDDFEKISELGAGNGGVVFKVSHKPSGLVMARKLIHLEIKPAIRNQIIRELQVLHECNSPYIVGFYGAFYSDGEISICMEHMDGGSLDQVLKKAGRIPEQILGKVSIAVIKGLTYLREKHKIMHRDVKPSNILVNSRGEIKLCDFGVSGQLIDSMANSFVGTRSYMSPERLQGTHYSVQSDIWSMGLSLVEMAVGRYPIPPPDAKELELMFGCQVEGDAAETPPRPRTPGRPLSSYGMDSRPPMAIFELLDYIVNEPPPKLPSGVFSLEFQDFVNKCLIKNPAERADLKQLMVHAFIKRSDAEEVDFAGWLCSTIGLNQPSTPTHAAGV
Chain of UniProt Q6UWB1 (Q6UWB1 whole entry, looked up): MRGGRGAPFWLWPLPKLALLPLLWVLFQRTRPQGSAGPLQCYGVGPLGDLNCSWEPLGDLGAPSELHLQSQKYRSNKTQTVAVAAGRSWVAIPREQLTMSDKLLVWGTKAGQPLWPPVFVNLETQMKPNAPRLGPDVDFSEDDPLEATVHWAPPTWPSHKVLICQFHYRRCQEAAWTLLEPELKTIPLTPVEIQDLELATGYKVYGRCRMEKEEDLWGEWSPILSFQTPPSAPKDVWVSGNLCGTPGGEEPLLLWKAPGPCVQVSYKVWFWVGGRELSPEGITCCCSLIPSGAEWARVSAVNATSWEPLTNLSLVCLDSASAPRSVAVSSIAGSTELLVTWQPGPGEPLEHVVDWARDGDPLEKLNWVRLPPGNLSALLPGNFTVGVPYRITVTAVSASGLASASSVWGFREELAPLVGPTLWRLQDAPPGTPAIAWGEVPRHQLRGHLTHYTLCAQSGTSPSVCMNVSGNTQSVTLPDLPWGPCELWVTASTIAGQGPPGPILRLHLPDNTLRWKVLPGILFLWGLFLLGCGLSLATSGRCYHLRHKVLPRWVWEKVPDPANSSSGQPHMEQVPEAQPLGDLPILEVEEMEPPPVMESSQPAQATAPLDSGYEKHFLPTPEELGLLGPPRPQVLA
Chain of UniProt P20700 (P20700 whole entry, looked up): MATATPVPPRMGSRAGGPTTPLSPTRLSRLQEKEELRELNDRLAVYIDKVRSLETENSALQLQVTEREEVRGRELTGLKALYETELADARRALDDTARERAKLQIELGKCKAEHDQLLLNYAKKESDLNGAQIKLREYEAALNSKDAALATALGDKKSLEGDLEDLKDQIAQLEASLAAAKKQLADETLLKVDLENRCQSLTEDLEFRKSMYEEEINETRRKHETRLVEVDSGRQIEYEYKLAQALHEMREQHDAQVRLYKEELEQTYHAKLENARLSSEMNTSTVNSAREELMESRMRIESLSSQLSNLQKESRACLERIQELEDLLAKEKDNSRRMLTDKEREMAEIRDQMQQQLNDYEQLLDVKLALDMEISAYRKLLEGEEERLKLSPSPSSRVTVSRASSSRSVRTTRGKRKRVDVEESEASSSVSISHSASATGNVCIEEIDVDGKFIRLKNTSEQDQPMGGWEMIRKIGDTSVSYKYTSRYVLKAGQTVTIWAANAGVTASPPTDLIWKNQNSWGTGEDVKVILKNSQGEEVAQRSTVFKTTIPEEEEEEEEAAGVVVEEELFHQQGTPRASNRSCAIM
Chain of UniProt P36507 (P36507 whole entry, looked up): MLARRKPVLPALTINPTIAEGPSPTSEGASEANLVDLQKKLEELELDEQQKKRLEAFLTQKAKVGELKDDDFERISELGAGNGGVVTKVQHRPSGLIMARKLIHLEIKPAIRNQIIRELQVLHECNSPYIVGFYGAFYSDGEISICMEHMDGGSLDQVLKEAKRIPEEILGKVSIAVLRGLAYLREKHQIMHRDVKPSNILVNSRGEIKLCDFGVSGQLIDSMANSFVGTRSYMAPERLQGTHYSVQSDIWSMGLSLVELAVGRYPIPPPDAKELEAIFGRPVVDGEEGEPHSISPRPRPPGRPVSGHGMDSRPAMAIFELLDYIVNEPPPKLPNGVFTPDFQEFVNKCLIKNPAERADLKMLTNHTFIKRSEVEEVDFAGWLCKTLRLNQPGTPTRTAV
Chain of UniProt Q92604 (Q92604 whole entry, looked up): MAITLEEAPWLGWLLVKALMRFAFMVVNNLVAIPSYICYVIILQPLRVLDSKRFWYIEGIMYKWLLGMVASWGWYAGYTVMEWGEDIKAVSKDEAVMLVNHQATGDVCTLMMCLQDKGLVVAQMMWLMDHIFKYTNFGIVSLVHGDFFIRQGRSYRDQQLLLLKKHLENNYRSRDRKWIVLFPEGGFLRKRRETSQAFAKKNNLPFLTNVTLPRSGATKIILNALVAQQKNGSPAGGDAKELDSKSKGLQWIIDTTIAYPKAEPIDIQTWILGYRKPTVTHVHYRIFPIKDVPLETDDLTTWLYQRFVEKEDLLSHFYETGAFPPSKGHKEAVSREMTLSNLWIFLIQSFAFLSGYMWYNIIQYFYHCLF
Chain of UniProt Q9UGP4 (Q9UGP4 whole entry, looked up): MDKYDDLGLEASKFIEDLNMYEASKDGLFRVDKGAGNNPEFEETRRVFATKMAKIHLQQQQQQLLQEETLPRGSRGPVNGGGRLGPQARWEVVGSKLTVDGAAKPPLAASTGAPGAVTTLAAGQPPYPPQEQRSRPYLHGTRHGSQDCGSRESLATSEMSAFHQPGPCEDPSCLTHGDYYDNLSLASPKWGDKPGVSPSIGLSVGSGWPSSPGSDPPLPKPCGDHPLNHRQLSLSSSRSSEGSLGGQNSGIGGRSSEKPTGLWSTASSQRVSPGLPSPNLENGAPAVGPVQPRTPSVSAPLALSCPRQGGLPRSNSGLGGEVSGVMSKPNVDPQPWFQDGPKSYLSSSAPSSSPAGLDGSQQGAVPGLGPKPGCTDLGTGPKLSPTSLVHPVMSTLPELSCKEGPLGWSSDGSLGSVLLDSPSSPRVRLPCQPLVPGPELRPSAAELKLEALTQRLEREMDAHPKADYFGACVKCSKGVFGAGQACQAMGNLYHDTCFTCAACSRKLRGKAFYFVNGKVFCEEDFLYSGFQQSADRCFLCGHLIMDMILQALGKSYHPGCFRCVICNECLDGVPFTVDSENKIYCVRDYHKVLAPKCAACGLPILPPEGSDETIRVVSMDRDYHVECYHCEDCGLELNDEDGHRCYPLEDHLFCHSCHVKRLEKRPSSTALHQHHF
Chain of UniProt P13473 (P13473 whole entry, looked up): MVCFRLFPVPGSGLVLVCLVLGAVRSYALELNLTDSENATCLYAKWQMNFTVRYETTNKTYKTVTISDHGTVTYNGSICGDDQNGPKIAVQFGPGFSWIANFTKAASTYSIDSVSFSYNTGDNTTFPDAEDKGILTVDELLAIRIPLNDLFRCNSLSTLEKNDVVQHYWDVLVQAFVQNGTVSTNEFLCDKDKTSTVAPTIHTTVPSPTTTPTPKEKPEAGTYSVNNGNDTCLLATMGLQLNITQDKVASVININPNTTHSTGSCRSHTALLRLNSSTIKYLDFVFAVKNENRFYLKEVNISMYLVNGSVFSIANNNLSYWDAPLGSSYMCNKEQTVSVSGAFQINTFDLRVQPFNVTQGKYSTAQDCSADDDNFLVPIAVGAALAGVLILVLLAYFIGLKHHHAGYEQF
Chain of UniProt Q96GA3 (Q96GA3 whole entry, looked up): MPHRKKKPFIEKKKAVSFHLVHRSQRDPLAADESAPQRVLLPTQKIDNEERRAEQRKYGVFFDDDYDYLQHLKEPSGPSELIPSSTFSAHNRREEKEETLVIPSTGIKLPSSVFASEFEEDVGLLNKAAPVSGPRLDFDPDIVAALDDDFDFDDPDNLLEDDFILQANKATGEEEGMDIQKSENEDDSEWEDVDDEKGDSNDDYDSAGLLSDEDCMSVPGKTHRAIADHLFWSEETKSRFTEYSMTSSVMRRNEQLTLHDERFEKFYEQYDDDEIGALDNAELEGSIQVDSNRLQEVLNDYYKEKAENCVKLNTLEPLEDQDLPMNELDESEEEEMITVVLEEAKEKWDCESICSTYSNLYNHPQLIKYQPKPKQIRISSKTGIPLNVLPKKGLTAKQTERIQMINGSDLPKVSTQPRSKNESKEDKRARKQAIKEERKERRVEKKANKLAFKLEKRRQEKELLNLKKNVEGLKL

Target | log2 fold change
LTV1 (UniProt Q96GA3) | 0.151 (inactive)
LMNB1 (UniProt P20700) | -0.173 (inactive)
LNPK (UniProt Q9C0E8) | -0.006 (inactive)
LDAH isoform 2 (UniProt Q9H6V9) | -0.139 (inactive)
IL27RA (UniProt Q6UWB1) | -0.025 (inactive)
KIF2C (UniProt Q99661) | -0.019 (inactive)
LAMP2 (UniProt P13473) | 0.056 (inactive)
LMNB2 (UniProt Q03252) | -0.02 (inactive)
MAP1LC3B2 (UniProt A6NCE7) | -0.063 (inactive)
METAP1D (UniProt Q6UB28) | -0.086 (inactive)
LIMD1 (UniProt Q9UGP4) | -0.03 (inactive)
MED17 (UniProt Q9NVC6) | -0.009 (inactive)
KIF3A (UniProt Q9Y496) | -0.02 (inactive)
IKZF1 (UniProt Q13422) | -0.127 (inactive)
KSR1 (UniProt Q8IVT5) | -0.135 (inactive)
MAIP1 (UniProt Q8WWC4) | -0.058 (inactive)
LPGAT1 (UniProt Q92604) | -0.011 (inactive)
LTO1 (UniProt Q8WV07) | -0.01 (inactive)
LARP4 isoform 4 (UniProt Q71RC2) | 0.031 (inactive)
IMMP1L (UniProt Q96LU5) | 0.039 (inactive)

Target | log2 fold change
LRBA (UniProt P50851) | -0.054 (inactive)
LMBRD2 (UniProt Q68DH5) | -0.041 (inactive)
MAP2K2 (UniProt P36507) | -0.024 (inactive)
ITM2B (UniProt Q9Y287) | -0.053 (inactive)
IPO13 (UniProt O94829) | 0.013 (inactive)
ILRUN (UniProt Q9H6K1) | -0.022 (inactive)
IRF2BPL (UniProt Q9H1B7) | -0.079 (inactive)
LDLR (UniProt P01130) | -0.04 (inactive)
LUC7L3 (UniProt O95232) | -0.049 (inactive)
MAP2K7 isoform 4 (UniProt O14733) | -0.028 (inactive)
MDC1 (UniProt Q14676) | 0.027 (inactive)
MAP2K1 (UniProt Q02750) | -0.05 (inactive)
MARK3 (UniProt P27448) | -0.011 (inactive)
KIF21A isoform 4 (UniProt Q7Z4S6) | 0.134 (inactive)
LEMD3 (UniProt Q9Y2U8) | -0.057 (inactive)
KDM5D isoform 3 (UniProt Q9BY66) | -0.193 (inactive)
IK (UniProt Q13123) | 0.108 (inactive)
KLC2 (UniProt Q9H0B6) | -0.095 (inactive)
INPP5B (UniProt P32019) | -0.076 (inactive)

These targets were tested with CN1CCc2c(c3ccccc3n2Cc2ccc(C(=O)NO)cc2)C1 [Tubastatin A] in the same assay as above.
How it was run: as §1

Target | log2 fold change
LTV1 (UniProt Q96GA3) | 0.16 (inactive)
LMNB1 (UniProt P20700) | -0.016 (inactive)
LNPK (UniProt Q9C0E8) | -0.034 (inactive)
LDAH isoform 2 (UniProt Q9H6V9) | -0.03 (inactive)
IL27RA (UniProt Q6UWB1) | 0.063 (inactive)
KIF2C (UniProt Q99661) | 0.024 (inactive)
LAMP2 (UniProt P13473) | -0.061 (inactive)
LMNB2 (UniProt Q03252) | 0.02 (inactive)
MAP1LC3B2 (UniProt A6NCE7) | 0.037 (inactive)
METAP1D (UniProt Q6UB28) | -0.181 (inactive)
LIMD1 (UniProt Q9UGP4) | -0.034 (inactive)
MED17 (UniProt Q9NVC6) | 0.009 (inactive)
KIF3A (UniProt Q9Y496) | -0.031 (inactive)
IKZF1 (UniProt Q13422) | -0.018 (inactive)
KSR1 (UniProt Q8IVT5) | 0.054 (inactive)
MAIP1 (UniProt Q8WWC4) | 0.028 (inactive)
LPGAT1 (UniProt Q92604) | 0.019 (inactive)
LTO1 (UniProt Q8WV07) | -0.288 (inactive)
LARP4 isoform 4 (UniProt Q71RC2) | 0.041 (inactive)
IMMP1L (UniProt Q96LU5) | -0.024 (inactive)

Target | log2 fold change
LRBA (UniProt P50851) | 0.014 (inactive)
LMBRD2 (UniProt Q68DH5) | -0.032 (inactive)
MAP2K2 (UniProt P36507) | 0.01 (inactive)
ITM2B (UniProt Q9Y287) | 0.143 (inactive)
IPO13 (UniProt O94829) | -0.03 (inactive)
ILRUN (UniProt Q9H6K1) | 0.116 (inactive)
IRF2BPL (UniProt Q9H1B7) | 0.053 (inactive)
LDLR (UniProt P01130) | -0.002 (inactive)
LUC7L3 (UniProt O95232) | -0.007 (inactive)
MAP2K7 isoform 4 (UniProt O14733) | -0.002 (inactive)
MDC1 (UniProt Q14676) | 0.011 (inactive)
MAP2K1 (UniProt Q02750) | -0.018 (inactive)
MARK3 (UniProt P27448) | 0.058 (inactive)
KIF21A isoform 4 (UniProt Q7Z4S6) | 0.094 (inactive)
LEMD3 (UniProt Q9Y2U8) | 0.062 (inactive)
KDM5D isoform 3 (UniProt Q9BY66) | -0.451 (active)
IK (UniProt Q13123) | 0.05 (inactive)
KLC2 (UniProt Q9H0B6) | 0.086 (inactive)
INPP5B (UniProt P32019) | 0.07 (inactive)
